NCOA2 inhibitor – inhibition of GAL4-SRC2 driven luciferase reporter, primary screen, SRC2 inhibitor project, cell-based, luminescence; inhibition, % at 9 µM; 370,000 compounds, 0.17% hits; Nuclear receptor coactivator 2 (Homo sapiens), Q15596; AID 651957, 2012; HEK293 GAL4-SRC2 luciferase reporter;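 active = inhibition above the mean inhibition of all tested compounds plus 3 SD, set per campaign, cut at about 52% in these data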;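 also: 0% = DMSO treated cells and 100% = cells given Gossypol at 36 µM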
SRC3 inh – SRC3 coactivator transcriptional activity inhibitors, primary screen, cell-based, luminescence. HEK293 GAL4-SRC3 luciferase reporter. inhibition, % at 3.6 µM. 360,000 compounds, 0.17% hits;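 active = inhibition above a per-campaign cutoff, the mean of all compounds plus 3 SD, cut at about 60% in these data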;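 also: 0% = DMSO-treated cells and 100% = gossypol-treated cells at 36 µM; higher means less SRC3-driven luciferase light from the GAL4 reporter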
NCOA1 inh – SRC1 coactivator transcriptional activity inhibitors, primary screen, cell-based, luminescence. HEK293 GAL4-SRC1 luciferase reporter. AID 588354, 2011. 360,000 compounds, 0.12% hits. Nuclear receptor coactivator 1 (Homo sapiens), Q15788. inhibition, % at 3.6 µM;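 active = inhibition above the campaign mean plus 3 SD, with each screening campaign given its own cutoff, cut at about 60% in these data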;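 also: 0% = DMSO treated cells and 100% = gossypol at 36 µM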
Gli-Sufu block – Gli-Sufu pathway antagonists, primary screen, luciferase luminescence, Sufu-KO-LIGHT cells, uHTS. Sufu-KO-LIGHT fibroblasts, Gli luciferase reporter luminescence. inhibition, % at 5 µM. 340,000 compounds, 0.74% hits. AID 588413, 2011;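 active = inhibition above about 55%, limit read from the data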;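 also: 0% = DMSO-treated cells and 100% = wells with medium but no cells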
LRH-1 inv ag – LRH-1 (NR5A2) inverse agonists, primary screen, cell-based, luminescence, HEK293T, StAR-luciferase reporter; Nuclear receptor subfamily 5 group A member 2 (Homo sapiens), O00482; LRH-1 transfected, 24 h; inhibition, % at 3.6 µM; 360,000 compounds, 0.13% hits;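 active = inhibition above the mean inhibition of all tested compounds plus 3 SD, cut at about 73% in these data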;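 also: 0% = DMSO wells and 100% = reporter-only cells lacking LRH-1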
Numbers without * were called inactive; ! = not confirmed by another sample. This is a sample that favours compounds with a hit; in the whole collection about 0.83% have one here.

Results for COc1cccc(N2CCN(S(=O)(=O)c3ccc4c(c3)oc(=O)n4C)CC2)c1 ?
NCOA2 inhibitor: -8; SRC3 inh: 17; NCOA1 inh: -8; Gli-Sufu block: 8; LRH-1 inv ag: 4

How did Cc1c(CCC(=O)N2CCC(C(=O)O)CC2)c(=O)oc2cc3oc4c(c3cc12)CCCC4 do in these assays?
NCOA2 inhibitor: 63*; SRC3 inh: -53; NCOA1 inh: -4; Gli-Sufu block: 6; LRH-1 inv ag: -6

How did O=c1c2ccccc2nc(N/N=C/c2c(O)ccc3ccccc23)n1O do in these assays?
NCOA2 inhibitor: 18; SRC3 inh: 74*; NCOA1 inh: 67*; Gli-Sufu block: 33; LRH-1 inv ag: 84*

Results for C=CCn1c(SCC(=O)OC(C)C)nnc1-c1ccc(C)cc1 ?
NCOA2 inhibitor: 6

What do the screens show for `Cc1cnc(NC(=O)CCCc2nc3ccccc3s2)s1`?
NCOA2 inhibitor: 21; SRC3 inh: 15; NCOA1 inh: -14; Gli-Sufu block: -79; LRH-1 inv ag: 83*

What do the screens show for `O=C(c1ccccc1)c1nn(-c2ccc(Cl)cc2)c(=O)cc1C(F)(F)F`?
NCOA2 inhibitor: 69*; SRC3 inh: 64*; NCOA1 inh: 26; Gli-Sufu block: 12; LRH-1 inv ag: 85*

Results for O=C(Nc1nc2cc3c(cc2s1)OCCO3)C1=COCCO1 ?
NCOA2 inhibitor: 68*; SRC3 inh: 65*; NCOA1 inh: 54; Gli-Sufu block: 49; LRH-1 inv ag: 44

Results for C=CCN(CC#CC1=CCCCC1)CC1CC1 ?
NCOA2 inhibitor: -23

Results for CN(C)c1ccc(C=c2c3ccccc3n3c2cc(-c2ccc(Cl)cc2)[n+]3C)cc1 ?
NCOA2 inhibitor: -28; SRC3 inh: 68*; NCOA1 inh: 6; Gli-Sufu block: 83*; LRH-1 inv ag: 74*

What do the screens show for `COc1ccc(S[C@]2(C(=O)N3CCN(C(C)=O)CC3)CC(=O)N(S(=O)(=O)c3ccc(F)cc3)[C@@H]2c2ccc(OC)cc2)cc1`?
NCOA2 inhibitor: -29

How did CCCCCCCCN1C(=O)[C@@H](CC(=O)N2CCCC2)C[C@@]2(C(=O)OC)C1=C[C@H](COCc1ccccc1)O[C@@H]2C do in these assays?
NCOA2 inhibitor: 1

Results for CCCCNC(=O)C[C@H]1C[C@@]2(C(=O)OC)C(=C[C@H](C(C)(C)C)O[C@@H]2C)N(Cc2cccc3ccccc23)C1=O ?
NCOA2 inhibitor: -4

What do the screens show for `O=C(Nc1nc(-c2ccccn2)cs1)c1ccc(Br)s1`?
NCOA2 inhibitor: 14; SRC3 inh: 8; NCOA1 inh: 10; Gli-Sufu block: 82*; LRH-1 inv ag: 0

Results for O=C(O)Cn1ncc2ccccc2c1=O ?
NCOA2 inhibitor: -16; SRC3 inh: 14; NCOA1 inh: -6; Gli-Sufu block: -3; LRH-1 inv ag: 1

What do the screens show for `C#CC1(O)C2C=C(OC)C(=O)C1C(c1ccccc1)C2C` (stereo not drawn)?
NCOA2 inhibitor: -36

Results for Cc1sc2ncnc(NC3CCN(Cc4ccccc4)CC3)c2c1C ?
NCOA2 inhibitor: 35; SRC3 inh: 30; NCOA1 inh: 27; Gli-Sufu block: 78*; LRH-1 inv ag: 37

How did CCOc1ccc2[nH]c3c(N4CCc5ccccc5C4)ncnc3c2c1 do in these assays?
NCOA2 inhibitor: -1; SRC3 inh: 17; NCOA1 inh: 5; Gli-Sufu block: 23; LRH-1 inv ag: -3

Results for Cc1ccc(C(=O)Nc2sc(C)c(-c3ccccc3)c2C(N)=O)cc1[N+](=O)[O-] ?
NCOA2 inhibitor: 49; SRC3 inh: 60; NCOA1 inh: 51; Gli-Sufu block: 66*; LRH-1 inv ag: 43

How did CC(C)(C)C(=O)/C(=C/c1ccc(Cl)cc1)n1cncn1 do in these assays?
NCOA2 inhibitor: 62*; SRC3 inh: 73*; NCOA1 inh: 50; Gli-Sufu block: -7; LRH-1 inv ag: 65

How did C(C#CCCCCCCCCC[n+]1ccccc1)#CCCCCCCCCC[n+]1ccccc1 do in these assays?
NCOA2 inhibitor: -9; SRC3 inh: 65*!; NCOA1 inh: 38; Gli-Sufu block: 87*; LRH-1 inv ag: 85*

Results for COc1ccc(OCC(=O)Nc2ccc3c(c2)nc(CCN2CCCC2)n3C)cc1 ?
NCOA2 inhibitor: -3; SRC3 inh: 10; NCOA1 inh: 6; Gli-Sufu block: 5; LRH-1 inv ag: -8

What do the screens show for `Cc1cc(/C=C\c2ccc3cc(N(C)C)ccc3[n+]2C)c(C)n1-c1ccccc1`?
SRC3 inh: 77*; NCOA1 inh: 53; Gli-Sufu block: 94*; LRH-1 inv ag: 77*

Results for CCOCCCn1c(SCC(=O)Nc2ccccc2)nc2ccccc2c1=O ?
NCOA2 inhibitor: 24; SRC3 inh: -8; NCOA1 inh: -6; Gli-Sufu block: 26; LRH-1 inv ag: 6

How did CCOC(=O)N1CCN(C(=O)C[C@H]2C[C@@]3(C(=O)OC)C(=C[C@H](C4CCCC4)O[C@@H]3C)N(CCC3=CCCCC3)C2=O)CC1 do in these assays?
NCOA2 inhibitor: 4

How did CCCCC(=O)NC(c1cccc([N+](=O)[O-])c1)c1ccc2cccnc2c1O (stereo not drawn) do in these assays?
NCOA2 inhibitor: 44; SRC3 inh: 22; NCOA1 inh: 25; Gli-Sufu block: 62*; LRH-1 inv ag: 11

How did COc1ccc(-n2nc3c(N4CCC(C(=O)NCc5cccc(C)c5)CC4)nnc(C)c3c2C)cc1 do in these assays?
NCOA2 inhibitor: -8; SRC3 inh: -17; NCOA1 inh: 6; Gli-Sufu block: 74*; LRH-1 inv ag: 8

How did c1ccc(Cn2c(SCC3CCCCC3)nnc2-c2cccnc2)cc1 do in these assays?
NCOA2 inhibitor: 4

What do the screens show for `c1ccc(-c2ccc(-c3nc(-c4ccccn4)no3)cc2)cc1`?
NCOA2 inhibitor: 67*; SRC3 inh: 66*; NCOA1 inh: 56; Gli-Sufu block: 81*; LRH-1 inv ag: 48

Results for COC(=O)C1CN(Cc2cn(Cc3ccc(F)cc3)nn2)CCS(=O)(=O)N1Cc1ccc(F)cc1 (stereo not drawn) ?
NCOA2 inhibitor: 9

Results for CCN1/C(=C/c2ccc3cccc(C)c3[n+]2CC)Sc2ccccc21 ?
NCOA2 inhibitor: -6; SRC3 inh: 53; NCOA1 inh: 42; Gli-Sufu block: 88*; LRH-1 inv ag: 69

Results for COc1ccc2cc3[n+](cc2c1O)CCc1cc2c(cc1-3)OCO2 ?
NCOA2 inhibitor: -7; LRH-1 inv ag: 1

How did C=CCN1C(=O)[C@@H](CC(=O)NCCC(C)C)[C@]2(C(=O)OCC)CCCCC/C=C/12 do in these assays?
NCOA2 inhibitor: 7

Results for O=C(CCCN1C(=O)/C(=C/c2ccccc2Cl)SC1=S)NNC(=O)c1ccc(Cl)cc1Cl ?
NCOA2 inhibitor: 81*; SRC3 inh: 34; NCOA1 inh: 27; Gli-Sufu block: 26; LRH-1 inv ag: 3

Source: PubChem BioAssay (several laboratories)
